Measured values from PubChem BioAssay (EPA / NIEHS).
A structure can be active in one record and inactive in another. Activity calls are given as the source filed them. How the source made its calls: active means hit-call score of the fitted dose curve at least 0.9, where 1 is the maximum; inactive means score below 0.9.

assay: ATG_NFI_CIS: Attagene CIS-FACTORIAL HepG2 Assay for human Nuclear Factor I (NFI) (AID 2282989); details: HepG2 cis-regulatory reporter, NFI response element transcription; actives raise or lower the signal
Summary of the method: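 Transfected HepG2 liver cells, exposed 24 h, supplied total RNA for oligo(dT) reverse transcription and reporter-specific PCR. Labelled, HpaI-cut fragments were sized by capillary electrophoresis; DMSO set the baseline for bidirectional fitting.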

Structure (SMILES)	outcome	AC50
N#CN=C(N)N	inactive	–
CCC(=O)C(CC(C)N(C)C)(c1ccccc1)c1ccccc1 (stereo unspecified)	inactive	–
CCc1ccccc1C	inactive	–
CCNc1nc(NC(C)(C)C)nc(SC)n1	inactive	–
CC(C)(C)CC(C)(C)c1ccc(O)cc1	inactive	–
CCOP(=S)(OCC)SCCS(=O)(=O)CC	inactive	–
CC(=O)[O][Hg][c]1ccccc1	–	3.71 µM (active)
CCOP(OCC)OCC	inactive	–
C=C(C)C#N	inactive	–
Fc1ccc(C2(Cn3cncn3)OC2c2ccccc2Cl)cc1 (stereo unspecified)	inactive	–
O=C(O)C(F)(F)C(F)(F)C(F)(F)C(F)(F)C(F)(F)C(F)(F)F	inactive	–
CCC(C)(C)c1ccc(O)c(C(C)(C)CC)c1	inactive	–
CN(C)N=O	inactive	–
CCN(CC)C(=O)Cl	inactive	–
CC1(C)CCC(Cc2ccc(Cl)cc2)C1(O)Cn1cncn1 (stereo unspecified)	inactive	–
O=C1CCCN1	inactive	–
CCCCP(CCCC)CCCC	inactive	–
COS(=O)(=O)c1ccc(C)cc1	inactive	–
Clc1ccc(C2(Cn3cncn3)CC(Br)CO2)c(Cl)c1 (stereo unspecified)	inactive	–
CC(=O)OC(c1ccccc1)C(Cl)(Cl)Cl (stereo unspecified)	inactive	–

Structure (SMILES)	outcome	AC50
CC(=[OH+])/C=C(/C)[O-].CC(=[OH+])/C=C(/C)[O-].CC(=[OH+])/C=C(/C)[O-].[Fe]	inactive	–
CC(C)(c1ccccc1)c1ccc(O)c(C(C)(C)c2ccccc2)c1	–	8.31 µM (active)
c1cc[c]([Hg][c]2ccccc2)cc1	–	20.6 µM (active)
O=C(Cl)c1ccc(Cl)cc1	inactive	–
C[C@@H]1C[C@@H]([C@H](O)CC2CC(=O)NC(=O)C2)C(=O)[C@@H](C)C1	inactive	–
O=C1C2(Cl)C3(Cl)C4(Cl)C(Cl)(Cl)C5(Cl)C3(Cl)C1(Cl)C5(Cl)C24Cl (stereo unspecified)	inactive	17.2 µM (active)
Cl/C=C\C[N+]12CN3CN(CN(C3)C1)C2	inactive	–
ClCc1cccnc1	–	60.8 µM (active)
ClC1(Cl)C2(Cl)C3(Cl)C4(Cl)C(Cl)(Cl)C5(Cl)C3(Cl)C1(Cl)C5(Cl)C24Cl (stereo unspecified)	inactive	–
ClC1=C(Cl)[C@]2(Cl)[C@@H]3[C@@H](Cl)[C@@H](Cl)C[C@@H]3[C@@]1(Cl)C2(Cl)Cl	inactive	–
CN(C)P(=O)(N(C)C)N(C)C	inactive	–
CCN1CCC2(CC1)COc1cc3c(cc12)N(C(=O)c1ccc(-c2ccc(-c4nnc(C)o4)cc2C)cc1)CC3	inactive	–
O=C(O)C(F)(F)C(F)(F)C(F)(F)C(F)(F)C(F)(F)C(F)(F)C(F)(F)C(F)(F)C(F)(F)C(F)(F)F	inactive	157 µM (active)
CC(C)c1ccc(CO)cc1	inactive	–
CCC(C)c1cccc(C(C)CC)c1O (stereo unspecified)	inactive	–
O=C(c1ccccc1)C(Cl)Cl	–	25.1 µM (active)
COC[C@H](C)N(C(=O)CCl)c1c(C)csc1C	inactive	–
Oc1cccc2cccnc12	inactive	–
CC(C)C1CCC(Cc2ccc(Cl)cc2)C1(O)Cn1cncn1 (stereo unspecified)	inactive	–
